Here are results for 36 sequences from the OligoGym collection.

Targets include C6orf48; C6orf203; C6orf223; C6orf58; CA8; CADM4; CAPNS2.
Holding throughout (assay): pooled miR-30 sensor sort-seq; sequence = guide strand
Common to all, as to settings: shRNA
Note: reference of the scale not given here.

Consider TCACACAGGATAATACAGGAAA, for which the sensor-assay potency score (higher = more potent) in the assay with C6orf48 was -0.815.
As for TAGAAAAATACAAGTATCGATT, in the assay with C6orf203, the sensor-assay potency score (higher = more potent) was -1.01.
Consider TAATTAGAGCGCATTAGCCGTG, for which, in the assay with C6orf223, the sensor-assay potency score (higher = more potent) is -0.678.
Regarding TTTCTGTACAAAGATAACCTAT, in the assay with C6orf58, the sensor-assay potency score (higher = more potent) was -0.334.
In turn, TTTCTTCTCGCGCTCGGGGTGT returned a sensor-assay potency score (higher = more potent) with C6orf223 of -0.841.
With TTTGAGGACAGCTGAAGTCTTG, in the assay with C6orf223, the sensor-assay potency score (higher = more potent) is -0.66.
With TTAGTAGATTTTGTAGACCTTA, the sensor-assay potency score (higher = more potent) with C6orf203 was -0.225.
TTACACCAGAATCAACCGCAGC gave a sensor-assay potency score (higher = more potent) in the assay with C6orf58 of -1.25.
TGACAGCTGCTCACACAGGATA: the sensor-assay potency score (higher = more potent) with C6orf48 was -1.51.
TTGGCTGAGTCAGACTCTCGGA came in with a sensor-assay potency score (higher = more potent) with C6orf223 of -0.102.
In turn, TTAAACTTTTCCACCGCCGTAA had a sensor-assay potency score (higher = more potent) with C6orf203 of -0.414.
ATAGCAAGGAAGGAGAACAGGC returned a sensor-assay potency score (higher = more potent) with C6orf48 of -1.07.
In turn, TATGATTTTATACATCCCCATT gave a sensor-assay potency score (higher = more potent) with C6orf58 of -1.55.
On the same count and under the same terms, then TAATTCATTAATCATTTCCTGA, with -0.771.
Consider TTCTTCTGGATGCTCTGACCAT, for which the sensor-assay potency score (higher = more potent) with C6orf223 is -0.868.
TCAAGTTGCAGGAATCACTGTC: the sensor-assay potency score (higher = more potent) with C6orf48 worked out at 0.907.
On to TTTATCCACATTGTCAAGCATA, for which the sensor-assay potency score (higher = more potent) with C6orf58 is -1.01.
Take AAGTTCTTAGGATATGCCCAGC: the sensor-assay potency score (higher = more potent) with C6orf48 is -0.846.
On to TTATAGTTTTTGACTACAGTAG, for which the sensor-assay potency score (higher = more potent) in the assay with C6orf203 is -0.647.
For AGTTGCAGGAATCACTGTCTAA, in the assay with C6orf48, the sensor-assay potency score (higher = more potent) is -1.7.
With TTATATGATCTAATCAAGGTTG, in the assay with C6orf58, the sensor-assay potency score (higher = more potent) is -0.152.
For the sequence TATTGTGTCAGCAAATTCCATA, the sensor-assay potency score (higher = more potent) with C6orf48 was -0.54.
As for ATATTGTGTCAGCAAATTCCAT, in the assay with C6orf48, the sensor-assay potency score (higher = more potent) is -1.29.
On to AAACACTCTGTCTTCCTGCTTT, for which, in the assay with C6orf223, the sensor-assay potency score (higher = more potent) was 0.482.
In the assay with C6orf48, TTAGGATATGCCCAGCACCAGG returned a sensor-assay potency score (higher = more potent) of -1.71.
Consider TATTCTGTTCATTATCTGGTGC, for which the sensor-assay potency score (higher = more potent) with C6orf58 is -0.148.
Same read-out and setting: then TTCTGTACAAAGATAACCTATA, with -1.09; and TTGGATCAGCTAATCTGCCTGT, with 0.319.
Regarding TTCCATAGCAAGGAAGGAGAAC, the sensor-assay potency score (higher = more potent) with C6orf48 was -0.82.
In turn, TCTTCTGGATGCTCTGACCATC came in with a sensor-assay potency score (higher = more potent) with C6orf223 of -1.03.
The sequence TTACTGATTGTCAAGTTCGAGT came in with a sensor-assay potency score (higher = more potent) with C6orf58 of -0.967.
In the case of TTCTTTGGAATATACAGCCATT, the sensor-assay potency score (higher = more potent) with CA8 is -0.749.
The same measure, in the same setting: then AATTCTTCTATCTGTAGCTGGG, with -0.112.
TTACGGTCCACACGAAACCGTA: the sensor-assay potency score (higher = more potent) with CADM4 was -1.33.
AAGCTGGAAACGCTCATCCTTC yielded a sensor-assay potency score (higher = more potent) in the assay with CADM4 of -1.15.
Regarding TTTGTGCTTAGAAAGGACTTTG, in the assay with CAPNS2, the sensor-assay potency score (higher = more potent) is -0.468.
